Assay [1] addresses Lysosomal acid glucosylceramidase (Homo sapiens) (UniProt P04062). Put plainly: Glucocerebrosidase-p2 (AID 348; in the data active = potency below about 10 µM; note: potency is the fitted concentration of half-maximal effect). Conditions: purified GBA, blue fluorogenic substrate, 40 min. In short, it runs like this:
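Compounds titrated from 0.6 nM upwards against 0.2 nM enzyme in pH 5.9 citric acid/KH2PO4, taurocholate, tween-20; blue fluorogenic substrate 80 uM, 40 min room temperature, stopped and read Ex 365/Em 440 for AC50.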

A short description of assay [2]: AP1 Signaling Pathway (AID 357; active = well fitted curve in either direction with a large enough effect, not every such curve was filed as active; note: % is set by controls: 0 for no effect and ±100 for the full control effect). Conditions: ME-180 AP-1-bla reporter, EGF-induced, beta-lactamase ratio, 5 h; at 7.69 µM (top of the series) unless noted. The method in brief: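 ME-180 cells with beta-lactamase reporter under AP-1 response element, stimulated with EC50 EGF; compounds tested in titration series, 5 h at 37 °C. CCF4 substrate added 2.5 h at room temperature; 460/530 nm emission ratio gave %activity and AC50.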

Assay [3] concerns the target Cytochrome P450 1A2 (Homo sapiens) (UniProt P05177). Put plainly: p450-cyp1a2 (AID 410; calls by dose curve; note: potency is the fitted concentration of half-maximal effect). Conditions: recombinant CYP1A2, luciferin-ME demethylation, luminescence; series mostly up to 57 µM. The method in brief: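 20nM CYP1A2 with 100uM Luciferin-ME (at Km) in 100mM KPO4; compound preincubated 10 min, NADPH regeneration added, 60 min at room temperature. Luciferin quantified by luminescence after detection reagent; normalized to 57 uM furafylline.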

Assay [4] in a line: NFAT Signaling Pathway (AID 444; active = well fitted curve in either direction with a large enough effect, not every such curve was filed as active;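 note: carbachol stimulus at about its EC50 of 1 µM final; % is set by controls: 0 for no effect and ±100 for the full control effect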). Conditions: Jurkat NFAT-bla M1, carbachol, beta-lactamase ratio, 5 h; at 7.69 µM (top of the series) unless noted. The method in brief: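 Jurkat cells with NFAT-driven β-lactamase reporter and co-expressed M1 receptor, stimulated with carbachol (final 1 uM, ~EC50), compound titration, 5 h at 37 °C. CCF4 loaded 1 h at RT; 460/530 nm ratio gave %activity and AC50.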

The nature of assay [5]: Stat Signaling Pathway (AID 446; active = well fitted curve in either direction with a large enough effect, not every such curve was filed as active;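 note: ME-180 cervical cancer cells given 40 pM IL-6 alongside compound; SIE-controlled beta-lactamase reporter measured as 460/530 nm FRET emission ratio; % is set by controls: 0 for no effect and ±100 for the full control effect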). Conditions: ME-180 SIE beta-lactamase reporter, IL-6 stimulated, 5 h; at 7.69 µM (top of the series) unless noted. The method in brief:
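IL-6/STAT signaling read in ME-180 cells via an SIE beta-lactamase reporter. Stimulus was 40 pM IL-6 (its AC50) for 5 hrs, so both activation and inhibition register.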

In assay [6] the target is Glucocorticoid receptor (Homo sapiens) (UniProt P04150). Put plainly: GR-GFP Redistribution (AID 450;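 active = compounds whose dose series gives a full or clear partial fitted curve of increased nuclear translocation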; note: potency is the fitted concentration of half-maximal effect). Conditions: U2OS GR-GFP nuclear translocation, laser cytometry, 2 h.
The target is the same in assay [7]. Put plainly: GR-EFC Redistribution (AID 451; calls by dose curve; note: potency is the fitted concentration of half-maximal effect). Conditions: CHO-K1 GR-EFC translocation, beta-gal luminescence, 2 h. The method in brief: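 CHO-K1 cells expressing nuclear EA and GR-ED fragments of b-gal; compounds titrated up to 46 uM final, 2 h at 37 C. GR nuclear translocation read as complemented b-gal luminescence after 1 h RT detection.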
Assay [8] deals with Mitogen-activated protein kinase 10 (Mus musculus) (UniProt Q61831). Description: JNK3 AlphaScreen Assay (AID 530; active = well fitted curve in either direction with a large enough effect, not every such curve was filed as active;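 note: kinase came from lysate of stimulated human HepG2 cells; signal reports phosphorylation of biotinylated GST-cJun 1-79 at Ser73 with 10 µM ATP; % is set by controls: 0 for no effect and ±100 for the full control effect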). Conditions: JNK3 lysate, c-Jun phosphorylation; series mostly up to 57.1 µM. In short, it runs like this:
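Pre-activated (IL-1β/TNFα) JNK3 in HepG2 lysates phosphorylates biotin-GST-cJun(1-79), 10 uM ATP; anti-phospho-cJun(Ser73) AlphaScreen read at room temperature, pH 7.6 Tris buffer. Compounds pre-incubated 15 min as titrations.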
Background: In Alpha technology, singlet oxygen from a donor bead excites a nearby acceptor bead.

Assay [9] addresses 3',5'-cyclic-AMP phosphodiesterase 4B (Homo sapiens) (UniProt Q07343). Put plainly: qHTS Assay for Inhibitors of PDE-IV (AID 607; active = well fitted activation curve with a large enough effect in the main read-out, with a control signal flat, not every such curve was filed as active; note: % of control where 0% means no effect). Conditions: HEK293 ACTOne CNG channel cells, membrane potential fluorescence; series mostly up to 22.9 µM. The method in brief:
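Live HEK293 cells with a modified cyclic nucleotide-gated (CNG) channel report intracellular cAMP via membrane-potential dye fluorescence (ex 535/em 590 nm). Endogenous PDE-IV was targeted. Compounds were tested at up to 22.9 uM final; RO 20-1724 100 uM served as control.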
In general terms: qHTS replaces the single test concentration by a dilution series.

Assay [10] has as its target Cytochrome P450 2C19 (Homo sapiens) (UniProt P33261). Put plainly: qHTS Assay for Inhibitors and Substrates of Cytochrome P450 2C19 (AID 899). Note: potency is the fitted concentration of half-maximal effect; nearly all actives have a fitted effect of over 60% in size. Conditions: recombinant CYP2C19, luciferin-H EGE luminescence; series mostly up to 57.1 µM. The method in brief:
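5 nM human CYP2C19 with 10uM Luciferin-H EGE (at KM) in 50mM KPO4, compound preincubated 10 min at 37C, then NADPH regeneration for 60 min at 37C. Luciferin read by luminescence after detection reagent; normalized to 57uM ketoconazole as full inhibition.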

Assay [11] deals with Dual specificity protein kinase CLK4 (Homo sapiens) (UniProt Q9HAZ1). Put plainly: qHTS Assay for Inhibitors of CDC-like Kinase 4 (ADP-FP Assay) (AID 1795). Note: % is set by controls: 0 for no effect and ±100 for the full control effect; nearly all actives have a fitted effect of over 60% in size. Conditions: Transcreener ADP fluorescence polarization; series mostly up to 50 µM. The method in brief: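 Inhibition of ADP formation by 6.25 nM Clk4 is measured using 1 uM ATP and 100 uM RS repeat peptide over one hour. Produced ADP displaces a fluorescent tracer from antibody, lowering polarization.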

Assay [12] has as its target Ubiquitin carboxyl-terminal hydrolase 1 (Homo sapiens) (UniProt O94782). Description: Inhibitors of USP1/UAF1: Pilot qHTS (AID 504865).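 Note: rhodamine fluorescence freed from ubiquitin-rhodamine substrate followed over time; top concentration of the series differs between compounds; % is set by controls: 0 for no effect and ±100 for the full control effect; nearly all actives have a fitted effect of over 35% in size.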 Conditions: purified USP1/UAF1, Ub-rhodamine cleavage fluorescence; series mostly up to 54.9 µM. In short, it runs like this: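 Kinetic fluorescence assay: 1nM USP1/UAF1, 15 min compound preincubation, then 150nM Ub-Rho; 480/540 nm.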

A short description of assay [13]: Primary qHTS for small molecule stabilizers of the endoplasmic reticulum resident proteome: Secreted ER Calcium Modulated Protein (SERCaMP) assay (AID 1508630). Note: % is set by controls: 0 for no effect and ±100 for the full control effect. Conditions: SH-SY5Y GLuc-SERCaMP (Gaussia luciferase released on ER calcium loss) secretion, thapsigargin, luminescence; series mostly up to 38.4 µM. In short, it runs like this:
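GLuc-SERCaMP-expressing SH-SY5Y cells, pretreated 16 h with compound, are challenged with thapsigargin to empty ER calcium stores; after 4 h, coelenterazine is added directly to the medium and luminescence is imaged.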

The target in assay [14] is Cytochrome P450 3A4 (Homo sapiens) (UniProt P08684). Put plainly: qHTS Assay for Inhibitors and Substrates of Cytochrome P450 3A4 (AID 884). Note: potency is the fitted concentration of half-maximal effect; nearly all actives have a fitted effect of over 50% in size. Conditions: recombinant CYP3A4, Luciferin-PPXE luminescence; series mostly up to 57.1 µM. In short, it runs like this: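 20 nM human CYP3A4 with 25 uM Luciferin-PPXE (at KM) in 200 mM KPO4, preincubated 10 min with compound; NADPH regeneration started a 60 min RT reaction. Luciferin detected by luminescence, normalized to 57 uM ketoconazole as full inhibition.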

Assay [15] has the same target. Put plainly: qHTS Assay for Activators of Cytochrome P450 3A4 (AID 885). Note: nearly all actives have a fitted effect of over 65% in size. Conditions: recombinant CYP3A4, Luciferin-PPXE luminescence, 60 min; series mostly up to 57.1 µM. In short, it runs like this: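 Quantitative HTS format: compounds preincubated with 20nM human CYP3A4 and Luciferin-PPXE substrate at KM, reaction started by NADPH regeneration, stopped after 60 min, luciferase luminescence read 20 min later.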

The target of assay [16] is Dual specificity protein kinase CLK4 (Homo sapiens) (UniProt Q9HAZ1). Put plainly: qHTS Assay for Inhibitors of CDC-like Kinase 4 (ADP-Glo Assay) (AID 1771). Note: nearly all actives have a fitted effect of over 70% in size. Note: potency is the fitted concentration of half-maximal effect. Conditions: recombinant CLK4, ADP-Glo luminescence; series mostly up to 80 µM. In short, it runs like this: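 25 nM Clk4 with 100 uM RS repeat peptide and 1 uM ATP (final) in buffer with 2 mM MgCl2, 0.5 mM EGTA, 2.5 mM DTT, 0.01% Triton X-100; 1 h at room temperature; ADP-Glo luminescence for ADP formed.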

Assay [17] in a line: qHTS Assay for Identification of Small Molecule Agonists for Hypoxia Response Element Signaling Pathway (AID 914; active = well fitted activation curve with a large enough effect in the signal ratio, with a control signal flat, not every such curve was filed as active; the % refers to the signal ratio; note: % of control where 0% means no effect). Conditions: ME-180 (cervical carcinoma) HRE-bla reporter, beta-lactamase ratio, CoCl2, 17 h; activation: active compounds read high. The method in brief: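 AC50 values come from titration-series %Activity, taken as the 460/530nm ratio of CCF4 fluorescence (excitation 405nm). CellSensor HRE-bla ME-180 cells were treated 17 hours at 37 C with compound plus an EC50 level of CoCl2.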

A number with no mark means an inactive call. Results filed as inconclusive are left out. The source made the active and inactive calls. Unless noted, calls come from the whole dose curve; as a rule, active = well fitted curve in the direction sought with a large enough effect; inconclusive = small, poorly fitted or top-dose-only effect, or another doubt; inactive = no such curve, though single readings can be large; an effect the other way counts as inactive or inconclusive.

The results in this text go back to PubChem BioAssay (NCATS).

Sequence of Dual specificity protein kinase CLK4 (Homo sapiens) (Q9HAZ1 whole entry, looked up): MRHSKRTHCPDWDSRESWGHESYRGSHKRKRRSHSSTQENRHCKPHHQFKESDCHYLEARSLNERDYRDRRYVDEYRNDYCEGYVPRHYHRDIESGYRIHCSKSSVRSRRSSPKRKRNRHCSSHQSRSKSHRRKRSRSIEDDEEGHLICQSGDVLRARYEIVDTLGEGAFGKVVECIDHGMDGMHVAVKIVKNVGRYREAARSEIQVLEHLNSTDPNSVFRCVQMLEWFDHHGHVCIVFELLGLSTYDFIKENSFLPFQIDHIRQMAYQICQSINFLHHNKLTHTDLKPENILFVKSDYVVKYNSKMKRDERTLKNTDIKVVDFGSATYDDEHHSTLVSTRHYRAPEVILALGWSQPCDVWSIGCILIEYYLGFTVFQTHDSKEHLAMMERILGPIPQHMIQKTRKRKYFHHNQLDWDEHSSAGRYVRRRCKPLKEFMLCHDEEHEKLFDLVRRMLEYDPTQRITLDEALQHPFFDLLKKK
Sequence of Cytochrome P450 1A2 (Homo sapiens) (P05177 whole entry, looked up): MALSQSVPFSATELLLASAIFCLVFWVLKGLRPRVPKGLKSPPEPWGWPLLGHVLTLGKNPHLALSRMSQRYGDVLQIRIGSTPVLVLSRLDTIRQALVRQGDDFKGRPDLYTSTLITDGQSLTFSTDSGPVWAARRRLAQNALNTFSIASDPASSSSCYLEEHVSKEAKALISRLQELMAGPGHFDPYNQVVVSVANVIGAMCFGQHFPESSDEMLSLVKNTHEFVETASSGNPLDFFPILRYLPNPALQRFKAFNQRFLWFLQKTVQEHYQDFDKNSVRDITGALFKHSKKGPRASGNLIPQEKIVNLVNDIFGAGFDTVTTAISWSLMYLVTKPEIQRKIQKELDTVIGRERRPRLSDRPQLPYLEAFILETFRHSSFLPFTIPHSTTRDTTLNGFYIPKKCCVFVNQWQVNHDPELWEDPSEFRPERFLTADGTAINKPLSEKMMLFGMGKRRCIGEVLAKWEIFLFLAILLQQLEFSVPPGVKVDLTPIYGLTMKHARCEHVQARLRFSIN
Sequence of 3',5'-cyclic-AMP phosphodiesterase 4B (Homo sapiens) (Q07343 whole entry, looked up): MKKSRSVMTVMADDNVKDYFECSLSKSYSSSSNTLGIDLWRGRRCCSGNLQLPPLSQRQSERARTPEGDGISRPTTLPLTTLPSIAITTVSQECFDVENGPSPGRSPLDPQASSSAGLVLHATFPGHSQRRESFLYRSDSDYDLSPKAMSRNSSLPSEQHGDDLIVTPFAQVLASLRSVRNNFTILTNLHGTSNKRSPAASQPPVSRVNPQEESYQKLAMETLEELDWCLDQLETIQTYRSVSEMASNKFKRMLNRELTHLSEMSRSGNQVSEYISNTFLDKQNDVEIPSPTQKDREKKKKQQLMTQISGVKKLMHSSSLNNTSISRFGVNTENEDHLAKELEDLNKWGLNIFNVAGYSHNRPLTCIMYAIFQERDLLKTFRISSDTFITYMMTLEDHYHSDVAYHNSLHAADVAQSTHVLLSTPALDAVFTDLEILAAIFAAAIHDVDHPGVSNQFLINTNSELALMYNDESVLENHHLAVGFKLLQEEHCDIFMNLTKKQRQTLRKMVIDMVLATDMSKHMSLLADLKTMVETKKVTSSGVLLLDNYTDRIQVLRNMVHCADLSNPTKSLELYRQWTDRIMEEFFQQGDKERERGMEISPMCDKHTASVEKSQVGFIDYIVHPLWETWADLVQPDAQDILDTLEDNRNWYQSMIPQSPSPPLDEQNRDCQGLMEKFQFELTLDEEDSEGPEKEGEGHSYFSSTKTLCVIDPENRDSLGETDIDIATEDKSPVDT
Sequence of Glucocorticoid receptor (Homo sapiens) (P04150 whole entry, looked up, the tested form may be a part): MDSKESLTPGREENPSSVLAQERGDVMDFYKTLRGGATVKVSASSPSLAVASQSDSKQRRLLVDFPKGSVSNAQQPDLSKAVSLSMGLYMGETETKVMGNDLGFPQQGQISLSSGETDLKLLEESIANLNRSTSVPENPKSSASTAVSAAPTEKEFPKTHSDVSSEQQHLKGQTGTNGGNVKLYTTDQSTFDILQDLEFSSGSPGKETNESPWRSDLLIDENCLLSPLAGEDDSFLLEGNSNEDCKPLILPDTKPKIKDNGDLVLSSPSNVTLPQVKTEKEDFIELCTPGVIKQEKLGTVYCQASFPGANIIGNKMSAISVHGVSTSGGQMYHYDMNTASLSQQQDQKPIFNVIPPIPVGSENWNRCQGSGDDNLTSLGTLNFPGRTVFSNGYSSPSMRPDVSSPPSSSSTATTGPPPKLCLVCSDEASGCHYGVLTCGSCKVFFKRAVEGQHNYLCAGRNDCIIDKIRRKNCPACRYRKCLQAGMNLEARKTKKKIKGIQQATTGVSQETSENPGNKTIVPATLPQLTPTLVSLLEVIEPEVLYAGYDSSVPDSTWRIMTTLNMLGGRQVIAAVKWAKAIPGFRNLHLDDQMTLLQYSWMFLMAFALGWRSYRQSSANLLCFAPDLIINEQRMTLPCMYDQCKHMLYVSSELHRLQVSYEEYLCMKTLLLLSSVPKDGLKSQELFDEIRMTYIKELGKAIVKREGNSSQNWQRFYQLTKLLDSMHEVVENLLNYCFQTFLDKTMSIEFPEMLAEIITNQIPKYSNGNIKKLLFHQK
Sequence of Ubiquitin carboxyl-terminal hydrolase 1 (Homo sapiens) (O94782 whole entry, looked up): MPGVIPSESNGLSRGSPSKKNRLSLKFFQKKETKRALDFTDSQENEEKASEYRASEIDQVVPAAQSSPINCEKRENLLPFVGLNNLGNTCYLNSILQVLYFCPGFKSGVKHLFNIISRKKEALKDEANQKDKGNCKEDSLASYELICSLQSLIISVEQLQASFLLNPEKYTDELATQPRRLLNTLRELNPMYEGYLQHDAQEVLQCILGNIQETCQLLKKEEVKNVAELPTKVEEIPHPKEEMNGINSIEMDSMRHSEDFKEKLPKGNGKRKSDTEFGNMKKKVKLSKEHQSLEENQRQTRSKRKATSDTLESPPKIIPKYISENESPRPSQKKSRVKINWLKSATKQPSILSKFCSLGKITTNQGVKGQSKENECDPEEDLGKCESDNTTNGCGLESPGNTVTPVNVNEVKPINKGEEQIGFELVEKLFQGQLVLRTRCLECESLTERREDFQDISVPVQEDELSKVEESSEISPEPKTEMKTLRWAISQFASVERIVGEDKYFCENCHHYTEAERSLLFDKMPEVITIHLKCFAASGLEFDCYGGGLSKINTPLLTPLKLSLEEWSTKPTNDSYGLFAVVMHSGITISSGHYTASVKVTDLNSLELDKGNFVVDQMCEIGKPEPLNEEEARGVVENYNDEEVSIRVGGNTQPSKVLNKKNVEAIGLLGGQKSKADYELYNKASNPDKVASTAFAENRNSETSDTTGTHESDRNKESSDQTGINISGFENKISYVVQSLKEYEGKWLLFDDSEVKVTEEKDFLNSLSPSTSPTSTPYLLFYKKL
Sequence of Lysosomal acid glucosylceramidase (Homo sapiens) (P04062 whole entry, looked up): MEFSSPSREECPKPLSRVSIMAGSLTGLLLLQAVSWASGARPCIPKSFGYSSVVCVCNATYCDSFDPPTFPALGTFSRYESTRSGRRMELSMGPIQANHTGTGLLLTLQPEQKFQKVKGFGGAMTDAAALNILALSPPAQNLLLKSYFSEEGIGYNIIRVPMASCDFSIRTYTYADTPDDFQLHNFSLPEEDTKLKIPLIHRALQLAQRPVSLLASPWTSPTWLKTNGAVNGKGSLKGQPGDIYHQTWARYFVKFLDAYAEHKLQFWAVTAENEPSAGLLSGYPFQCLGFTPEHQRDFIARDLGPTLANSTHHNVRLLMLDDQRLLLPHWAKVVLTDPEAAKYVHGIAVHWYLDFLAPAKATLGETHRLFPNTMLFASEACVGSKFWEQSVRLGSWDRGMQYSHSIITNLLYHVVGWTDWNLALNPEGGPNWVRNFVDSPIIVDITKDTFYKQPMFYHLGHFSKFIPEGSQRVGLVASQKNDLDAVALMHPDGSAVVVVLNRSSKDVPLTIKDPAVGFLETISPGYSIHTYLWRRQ
Sequence of Cytochrome P450 3A4 (Homo sapiens) (P08684 whole entry, looked up): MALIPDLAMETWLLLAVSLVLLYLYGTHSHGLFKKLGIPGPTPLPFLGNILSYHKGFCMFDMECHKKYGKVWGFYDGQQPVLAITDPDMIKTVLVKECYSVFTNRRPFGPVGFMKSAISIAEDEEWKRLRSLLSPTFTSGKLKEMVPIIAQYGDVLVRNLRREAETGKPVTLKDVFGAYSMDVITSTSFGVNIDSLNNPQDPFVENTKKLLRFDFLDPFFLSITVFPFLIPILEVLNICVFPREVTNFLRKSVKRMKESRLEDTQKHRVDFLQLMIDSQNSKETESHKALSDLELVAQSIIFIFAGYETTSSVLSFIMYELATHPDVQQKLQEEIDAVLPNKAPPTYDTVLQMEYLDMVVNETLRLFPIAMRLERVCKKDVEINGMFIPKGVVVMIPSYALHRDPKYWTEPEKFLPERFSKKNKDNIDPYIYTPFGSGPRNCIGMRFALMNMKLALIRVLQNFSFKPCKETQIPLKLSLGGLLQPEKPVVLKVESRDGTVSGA
Sequence of Cytochrome P450 2C19 (Homo sapiens) (P33261 whole entry, looked up): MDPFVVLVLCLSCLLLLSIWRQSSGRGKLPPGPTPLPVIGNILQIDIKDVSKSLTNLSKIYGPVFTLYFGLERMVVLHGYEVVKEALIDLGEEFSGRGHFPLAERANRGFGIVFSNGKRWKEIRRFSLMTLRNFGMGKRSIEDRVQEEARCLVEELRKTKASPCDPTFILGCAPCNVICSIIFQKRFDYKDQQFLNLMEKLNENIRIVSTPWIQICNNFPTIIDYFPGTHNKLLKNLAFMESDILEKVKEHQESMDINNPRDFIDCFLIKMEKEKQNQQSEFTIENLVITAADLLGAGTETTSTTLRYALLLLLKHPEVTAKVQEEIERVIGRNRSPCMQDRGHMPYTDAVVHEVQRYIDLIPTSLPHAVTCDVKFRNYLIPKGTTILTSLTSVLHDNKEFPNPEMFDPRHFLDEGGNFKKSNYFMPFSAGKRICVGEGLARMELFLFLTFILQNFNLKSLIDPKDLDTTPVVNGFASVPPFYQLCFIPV

Consider `Cc1ccccc1-c1cc(N(C)Cc2ccco2)ncn1`, for which the Potency is greater than 11.4 µM in assay [1]; 3.98 µM (active) in assay [3]; greater than 46 µM in assay [6]; greater than 46 µM in [7]; 6.31 µM (active) in assay [10]. In addition, the activity change, negative = inhibition in assay [2] was 7.17%; in [4], -15.6%. In addition, the activity, negative = inhibition in assay [5] was 8.71%. The Potency entry in assay [8], in assay [9], in assay [11] and in [12] was “inactive” in each case. Also, the result in [13] was inactive.

`COc1ccc2[nH]cc(CCNc3ncncc3-c3cccnc3)c2c1`: the Potency in [1] is greater than 11.4 µM; in [3], 0.316 µM (active); in assay [6], greater than 46 µM; in [7], greater than 46 µM; in [14], 0.794 µM (active); in assay [10], 3.16 µM (active). In addition, the activity change, negative = inhibition in assay [2] was 9.96%; in [4] it was 3.23%. In addition, the activity, negative = inhibition in [5] is 2.25%. For the same compound, the Potency result in [8], in assay [9], in [15], in assay [11] and in assay [12] was “inactive” throughout. The outcome in assay [13] was inactive.

On to `CNc1nc(-c2ccoc2)nc2ccccc12`, for which the Potency is greater than 11.4 µM in assay [1], 0.398 µM (active) in assay [3], greater than 46 µM in assay [6] and greater than 46 µM in [7]. The results for the activity change, negative = inhibition in assay [2] and in [4] were 0.93% and -22.3%, respectively. In addition, the activity, negative = inhibition in [5] is 8.64%. Besides, the Potency entry in [8], in [9], in assay [15] and in assay [16] was “inactive” throughout. In addition, the result in assay [13] was inactive.

On to `CS(=O)(=O)Nc1cccc(-c2cc(Nc3ccccc3)ncn2)c1`, for which the Potency in assay [1] is greater than 11.4 µM; in assay [3] it was 0.398 µM (active); in assay [6] it was greater than 46 µM; in assay [16], 35.5 µM (active). For the same compound, the figures for the activity change, negative = inhibition in [2] and in [4] were -27.9% and 10.9%, respectively. In assay [5], the activity, negative = inhibition is 3.87%. Also, the Potency entry in [8], in assay [9], in assay [15] and in [12] was “inactive” each time. Moreover, the activation in assay [17] was -13.8%. The result in assay [13] was inactive.

Consider `CS(=O)(=O)Nc1cccc(-c2cncnc2-n2ccnc2)c1`, for which the Potency in assay [1] is greater than 11.4 µM; in assay [3], 15.8 µM (active); in [6], greater than 46 µM; in [7] it was greater than 46 µM; in [14], 7.94 µM (active). The activity change, negative = inhibition in [2] was 7.32%; in assay [4], 14.5%. For the same compound, the activity, negative = inhibition in assay [5] was 14.6%. Besides, the Potency result in assay [8], in assay [9], in assay [15], in [11] and in [12] was “inactive” each time. The outcome in assay [13] was inactive.

As to `c1cncc(CNc2cc(-c3ccoc3)ncn2)c1`, the Potency was greater than 11.4 µM in [1], 3.16 µM (active) in assay [3], greater than 46 µM in [6] and greater than 46 µM in assay [7]. Also, the activity change, negative = inhibition was 0.0422% in [2] and -10.4% in assay [4]. Moreover, the activity, negative = inhibition in assay [5] was 11.8%. Further, the Potency entry in [8], in assay [9], in assay [15], in assay [11] and in assay [12] was “inactive” each time. In addition, the outcome in assay [13] was inactive.
